According to PubChem BioAssay AID493168 (National Center for Advancing Translational Sciences (NCATS), 2011):
Records with an inconclusive call do not appear. A call without a number means that no potency is given here. Active and inactive are the calls of the source. The call rests on the fitted dose curve; in most records, active means well fitted inhibition curve with a large enough effect; inconclusive means small, poorly fitted or top-dose-only effect, or effect the other way; inactive means flat fitted curve, though single readings scatter.
Further: nearly all actives have a fitted effect of over 55% in size.
Potency means the concentration at half of the fitted maximal effect.

Each molecule was assayed against Ubiquitin carboxyl-terminal hydrolase 2 (Homo sapiens) (UniProt O75604) (assay: Confirmation Assay for Inhibitors of Ubiquitin-specific Protease USP2a Using CHOP2 as the Reporter). Settings: USP2 core, Ub-CHOP2 coupled reporter fluorescence; series mostly up to 38.3 µM.
Ubiquitin carboxyl-terminal hydrolase 2 (Homo sapiens), sequence (O75604 whole entry, looked up): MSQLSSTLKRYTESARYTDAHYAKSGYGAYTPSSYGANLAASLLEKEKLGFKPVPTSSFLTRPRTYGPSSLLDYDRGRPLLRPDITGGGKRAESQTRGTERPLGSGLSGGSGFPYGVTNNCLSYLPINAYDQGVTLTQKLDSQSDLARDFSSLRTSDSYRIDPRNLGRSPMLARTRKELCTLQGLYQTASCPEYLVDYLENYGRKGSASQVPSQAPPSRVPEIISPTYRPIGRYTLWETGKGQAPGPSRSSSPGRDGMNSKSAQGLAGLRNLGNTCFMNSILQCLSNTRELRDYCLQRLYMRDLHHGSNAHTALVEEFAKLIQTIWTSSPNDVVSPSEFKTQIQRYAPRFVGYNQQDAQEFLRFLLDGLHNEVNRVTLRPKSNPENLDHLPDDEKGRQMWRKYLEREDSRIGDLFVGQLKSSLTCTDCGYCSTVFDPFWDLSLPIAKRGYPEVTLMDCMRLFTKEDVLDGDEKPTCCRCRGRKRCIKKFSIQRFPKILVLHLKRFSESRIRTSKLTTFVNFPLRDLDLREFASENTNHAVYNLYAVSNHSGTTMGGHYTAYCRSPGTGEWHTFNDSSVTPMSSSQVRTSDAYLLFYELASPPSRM
In short: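 USP2 core (10 nM final) was preincubated with compound for 30 min at RT in Tris-HCl pH 8.0, CaCl2, beta-mercaptoethanol, CHAPS. Ub-CHOP2 and reporter substrate (25 nM final each) were added, and fluorescence (Ex 485/Em 531 nm) was read after 60 min.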
`CC(=O)O[C@H]1[C@H](O)[C@H](Oc2c(O)c(C)c3c4c2[C@@H](C)CC[C@@H]4[C@@H](C)C[C@H]3C=C(C)C)O[C@@H](C)[C@H]1O` was tested, and the Potency was “inactive”. For `O=C(Nc1ccc2c(c1)OCO2)NC1(C(F)(F)F)Oc2ccccc2O1`, the Potency was “inactive”. With `Cc1cc(Cl)ccc1NC(=S)NCCCN1CCCC1=O` the Potency was “inactive”. In the case of `NS(=O)(=O)c1cc(C(=O)NC2CCSc3ccccc32)ccc1Cl` (stereo not given), the Potency was 13.1 µM (active). In the case of `CNS(=O)(=O)c1cccc(C(=O)OCC(=O)c2cc(C)n(-c3ccc4c(c3)OCO4)c2C)c1`, the Potency was “inactive”. With `CCOC(=O)Nc1nnc(CCc2ccccc2)s1` the Potency was “inactive”. With `Nc1c(C(=O)NCC2CCCO2)sc2nc3c(c(-c4ccco4)c12)CC/C3=C\c1ccco1` (stereo not given) the Potency was 4.14 µM (active). For `CCOc1ccc(S(=O)(=O)N(CC(=O)O)c2ccccc2)cc1`, the Potency was “inactive”. In the case of `COc1ccc(-c2[nH]ncc2/C=C(/C#N)C(=O)NC2CCCCC2)cc1`, the Potency was “inactive”. With `CC1CCCCC1NC(=O)CSCC(=O)O` (stereo not given) the Potency was “inactive”. For `Cc1ccc(/C(N)=N/OC(=O)Oc2ccccc2)cc1`, the Potency was “inactive”. With `COc1cc(/C=C/[N+](=O)[O-])ccc1OCc1cccc(C(=O)O)c1` the Potency was “inactive”. For `CCN(CC(=O)Nc1ccc(NC(C)=O)cc1)C(=O)c1ccc(N2CCC(C)CC2)c([N+](=O)[O-])c1`, the Potency was “inactive”. With `O=C(Nc1ccc(Oc2ccc(Cl)cc2)cc1)c1ncn[nH]1` the Potency was “inactive”. `CC(=O)Nc1ccc(NC(=O)[C@@H](NC(=O)c2cccc(C)c2)C(C)C)cc1` was tested, and the Potency was “inactive”. With `Oc1c(Cl)cc(Cl)c(Cl)c1Cc1c(O)c(Cl)cc(Cl)c1Cl` the Potency was 5.21 µM (active). In the case of `O=C(O)CC(C(=O)O)N1C(=O)/C(=C/C=C/c2ccco2)SC1=S` (stereo not given), the Potency was 4.14 µM (active). With `CCn1cc(C(=O)N2CCOCC2)c(=O)c2cc(S(=O)(=O)N(C)C)ccc21` the Potency was “inactive”. With `CC(C)Oc1ccc(C(=O)Nc2ccc(N3CCCC3)cc2)cc1` the Potency was “inactive”. For `N#Cc1c(Nc2ccc(Cl)cc2)s[nH]c1=O`, the Potency was “inactive”. In the case of `CC(C)(C)C1CCC(=NNC(=O)CN(c2ccccc2)S(C)(=O)=O)CC1` (stereo not given), the Potency was “inactive”. In the case of `Cc1cccc(NC(=O)NCc2ccc3c(c2)cc(C)n3C)c1`, the Potency was “inactive”. `Cc1ccc(C2=N/C(=C\c3c(C)nn(-c4ccccc4)c3N3CCCC3)C(=O)O2)cc1` was tested, and the Potency was “inactive”. `CCOC(=O)c1c(C)[nH]c(C(=O)COC(=O)CSC)c1C` was tested, and the Potency was “inactive”. `O=c1/c(=C/c2ccco2)sc2n1CN(c1cccc(Br)c1)CN=2` was tested, and the Potency was “inactive”. For `Cc1ccc2nc(NCCCNC(=O)c3cnccn3)c(C#N)cc2c1`, the Potency was “inactive”. In the case of `O=C(NCCCN1CCCC1=O)c1cccc(N2CCCC2=O)c1`, the Potency was “inactive”. In the case of `Oc1ccc(/C=N/NC(=S)N/N=C/c2ccc(O)cc2)cc1`, the Potency was “inactive”. For `Cc1ccc(O)c(CC(C)C)n1`, the Potency was “inactive”. For `Cc1ccc(-c2c(C#N)c(N)nc3c2CCCCC3)o1`, the Potency was “inactive”. For `O=C1c2ccccc2CCC12N=NCC2c1ccc(Br)cc1` (stereo not given), the Potency was “inactive”. With `O=C(Nc1ccc(N2CCCC2)c(Cl)c1)c1ccc(Br)o1` the Potency was “inactive”. In the case of `COc1cc2c(C(=O)N3CCN(c4cccc(Cl)c4)CC3)cn(CC(C)C)c(=O)c2cc1OC`, the Potency was “inactive”. For `Cc1ccc(C(=O)NCc2ccc3c(c2)OCO3)cc1N1CCCC1=O`, the Potency was “inactive”. For `c1ccc(Nc2c3c(nc4ncnn24)CCC3)cc1`, the Potency was “inactive”. For `CCN(C[C@H]1N[C@@](CC)(C(=O)OC)[C@H]2C(=O)N(Cc3ccccc3)C(=O)[C@@H]12)C(=O)Nc1ccc(C)cc1`, the Potency was “inactive”. `CC(CN1CCCCC1)OC(=O)c1ccc(Cl)cc1` (stereo not given) was tested, and the Potency was “inactive”. With `Cc1nc(N(C)C)c2sc(=S)n(C)c2n1` the Potency was “inactive”. With `COc1ccccc1NC(=O)CSc1nc(O)cc(=O)n1-c1ccccc1OC` the Potency was “inactive”. In the case of `COC(=O)N/N=C\c1cc(Br)ccc1OCc1ccccc1`, the Potency was “inactive”.
